The source of these data is PubChem BioAssay.

Each structure is given as a SMILES string. Values joined by “and” are separate entries in the source; they are usually repeats but may differ in a detail not shown here. Equal values may be shown once. Active and inactive are the calls of the source. Unless noted, how the calls were made is not given here.

The first assay is described as follows: HDN33 neuroblastoma growth inhibition, cell-based, chromothripsis tumors, cisplatin or BGB combos (AID 1671450).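 Further: cells exposed to compound for four days; 0% = vehicle DMSO and 100% = cell killing by high DMSO.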 The conditions noted are these: HDN33 neuroblastoma cells, measured here: with cisplatin IC20 combination, at 0.5 µM, stronger effect = higher value.
Broadly, the inhibition is the drop in the measured response relative to a control, in per cent. In the case of `CNNCc1ccc(C(=O)NC(C)C)cc1`, the inhibition was 7.54% and 20.8%.

In the case of `O=NN(CCCl)C(=O)NC1CCCCC1`, the inhibition is -22.8% and -17.6%.

Turning to `O=NN(CCCl)C(=O)NCCCl`, the inhibition is -4.17%.

Turning to `O=c1c(O)c(-c2ccc(O)c(O)c2)oc2cc(O)cc(O)c12`, the inhibition amounted to 12.4%.

As to `Nc1nc(=S)c2[nH]cnc2[nH]1`, the inhibition came out at 18.7%.

Regarding `CC(N)C12CC3CC(CC(C3)C1)C2` (configuration not stated), the inhibition is -23.6%.

Consider `O=c1oc2c(O)c(O)cc3c(=O)oc4c(O)c(O)cc1c4c23`, for which the inhibition is -3.36%.

The same assay, now with this note: HDN33 neuroblastoma cells, single agent, at 5 µM, stronger effect = higher value.
Consider `CNNCc1ccc(C(=O)NC(C)C)cc1`, for which the inhibition is 17.8% and 2.31%.

With `O=NN(CCCl)C(=O)NC1CCCCC1`, the inhibition is -25.6% and 2.38%.

For the compound `O=NN(CCCl)C(=O)NCCCl`, the inhibition is -8.15%.

As for `O=c1c(O)c(-c2ccc(O)c(O)c2)oc2cc(O)cc(O)c12`, the inhibition is -15.2%.

With `Nc1nc(=S)c2[nH]cnc2[nH]1`, the inhibition came out at 80.7%.

Regarding `CC(N)C12CC3CC(CC(C3)C1)C2` (configuration not stated), the inhibition is -36.9%.

On to `O=c1oc2c(O)c(O)cc3c(=O)oc4c(O)c(O)cc1c4c23`, for which the inhibition was -3.55%.

A further assay is described as follows: ICB984 medulloblastoma cell growth inhibition, synergistic combos for chromothripsis tumors, cisplatin or BGB combos (AID 1671451).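 Further: cells exposed for 96 hours before readout; 0% = vehicle DMSO and 100% = killing by high DMSO.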 Particulars: ICB984 medulloblastoma cells, drug combinations, BGB IC20 combo, at 0.005 µM, stronger effect = higher value.
For the compound `CNNCc1ccc(C(=O)NC(C)C)cc1`, the inhibition was 9.83% and 1.87%.

Take `O=NN(CCCl)C(=O)NC1CCCCC1`: the inhibition was -12.5% and 2.61%.

`O=NN(CCCl)C(=O)NCCCl`: the inhibition was 5.44%.

On to `O=c1c(O)c(-c2ccc(O)c(O)c2)oc2cc(O)cc(O)c12`, for which the inhibition was determined as 14%.

Regarding `Nc1nc(=S)c2[nH]cnc2[nH]1`, the inhibition was -12.4%.

Consider `CC(N)C12CC3CC(CC(C3)C1)C2` (configuration not stated), for which the inhibition is -4.5%.

Turning to `O=c1oc2c(O)c(O)cc3c(=O)oc4c(O)c(O)cc1c4c23`, the inhibition came to 10.1%.

Still in this assay, the particulars now being: ICB984 medulloblastoma cells, drug combinations, BGB IC40 combo, at 0.005 µM, stronger effect = higher value.
As to `CNNCc1ccc(C(=O)NC(C)C)cc1`, the inhibition is -24.6% and -19.9%.

Turning to `O=NN(CCCl)C(=O)NC1CCCCC1`, the inhibition was -25.1% and -35.2%.

Take `O=NN(CCCl)C(=O)NCCCl`: the inhibition is -42.6%.

Regarding `O=c1c(O)c(-c2ccc(O)c(O)c2)oc2cc(O)cc(O)c12`, the inhibition was -3.66%.

On to `Nc1nc(=S)c2[nH]cnc2[nH]1`, for which the inhibition was -52.4%.

With `CC(N)C12CC3CC(CC(C3)C1)C2` (configuration not stated), the inhibition is -19.4%.

On to `O=c1oc2c(O)c(O)cc3c(=O)oc4c(O)c(O)cc1c4c23`, for which the inhibition is -45.8%.

The same assay, now with this note: ICB984 medulloblastoma cells, drug combinations, BGB IC40 combo, at 0.05 µM, stronger effect = higher value.
Take `CNNCc1ccc(C(=O)NC(C)C)cc1`: the inhibition was -27.1% and 7.42%.

As to `O=NN(CCCl)C(=O)NC1CCCCC1`, the inhibition was -15.4% and -60.7%.

Regarding `O=NN(CCCl)C(=O)NCCCl`, the inhibition is -39%.

With `O=c1c(O)c(-c2ccc(O)c(O)c2)oc2cc(O)cc(O)c12`, the inhibition is -21.1%.

As for `Nc1nc(=S)c2[nH]cnc2[nH]1`, the inhibition is -32.5%.

For the compound `CC(N)C12CC3CC(CC(C3)C1)C2` (configuration not stated), the inhibition is -14.2%.

With `O=c1oc2c(O)c(O)cc3c(=O)oc4c(O)c(O)cc1c4c23`, the inhibition was -40.1%.

Still in this assay, the particulars now being: ICB984 medulloblastoma cells, drug combinations, at 0.5 µM, stronger effect = higher value.
In the case of `CNNCc1ccc(C(=O)NC(C)C)cc1`, the inhibition is -17.4% (inactive) and -14% (inactive).

In the case of `O=NN(CCCl)C(=O)NC1CCCCC1`, the inhibition was -38.4% (inactive) and -29.6% (inactive).

For the compound `O=NN(CCCl)C(=O)NCCCl`, the inhibition was -40.7% (inactive).

Turning to `O=c1c(O)c(-c2ccc(O)c(O)c2)oc2cc(O)cc(O)c12`, the inhibition was 2.09% (inactive).

In the case of `Nc1nc(=S)c2[nH]cnc2[nH]1`, the inhibition is -36% (inactive).

Consider `CC(N)C12CC3CC(CC(C3)C1)C2` (configuration not stated), for which the inhibition is -43.5% (inactive).

Consider `O=c1oc2c(O)c(O)cc3c(=O)oc4c(O)c(O)cc1c4c23`, for which the inhibition is -16.9% (inactive).

The same assay, now with this note: ICB984 medulloblastoma cells, drug combinations, cisplatin combo, at 0.05 µM, stronger effect = higher value.
`CNNCc1ccc(C(=O)NC(C)C)cc1`: the inhibition was -31.7% and 4.83%.

On to `O=NN(CCCl)C(=O)NC1CCCCC1`, for which the inhibition is -18.7% and -67%.

Turning to `O=NN(CCCl)C(=O)NCCCl`, the inhibition is -44.5%.

In the case of `O=c1c(O)c(-c2ccc(O)c(O)c2)oc2cc(O)cc(O)c12`, the inhibition is -21.1%.

Regarding `Nc1nc(=S)c2[nH]cnc2[nH]1`, the inhibition was -37.7%.

On to `CC(N)C12CC3CC(CC(C3)C1)C2` (configuration not stated), for which the inhibition is -17.4%.

As to `O=c1oc2c(O)c(O)cc3c(=O)oc4c(O)c(O)cc1c4c23`, the inhibition is -45.7%.

Staying with this assay, now noted: ICB984 medulloblastoma cells, drug combinations, cisplatin combo, at 0.5 µM, stronger effect = higher value.
As to `CNNCc1ccc(C(=O)NC(C)C)cc1`, the inhibition was -11.9% and -3.72%.

With `O=NN(CCCl)C(=O)NC1CCCCC1`, the inhibition is -33.8% and -42.1%.

Consider `O=NN(CCCl)C(=O)NCCCl`, for which the inhibition was -65.9%.

For the compound `O=c1c(O)c(-c2ccc(O)c(O)c2)oc2cc(O)cc(O)c12`, the inhibition is -0.46%.

Consider `Nc1nc(=S)c2[nH]cnc2[nH]1`, for which the inhibition was -55.5%.

Turning to `CC(N)C12CC3CC(CC(C3)C1)C2` (configuration not stated), the inhibition is -54.1%.

Take `O=c1oc2c(O)c(O)cc3c(=O)oc4c(O)c(O)cc1c4c23`: the inhibition was -24.8%.

Still in this assay, the particulars now being: ICB984 medulloblastoma cells, drug combinations, cisplatin combo, at 5 µM, stronger effect = higher value.
For `CNNCc1ccc(C(=O)NC(C)C)cc1`, the inhibition was 2.16% and -28.3%.

In the case of `O=NN(CCCl)C(=O)NC1CCCCC1`, the inhibition is -56.7% and -19.2%.

As for `O=NN(CCCl)C(=O)NCCCl`, the inhibition is -35.2%.

For the compound `O=c1c(O)c(-c2ccc(O)c(O)c2)oc2cc(O)cc(O)c12`, the inhibition is -2.17%.

For `Nc1nc(=S)c2[nH]cnc2[nH]1`, the inhibition was -19.8%.

Consider `CC(N)C12CC3CC(CC(C3)C1)C2` (configuration not stated), for which the inhibition was -42.4%.

Regarding `O=c1oc2c(O)c(O)cc3c(=O)oc4c(O)c(O)cc1c4c23`, the inhibition is -34.2%.

The same assay, now with this note: ICB984 medulloblastoma cells, drug combinations, measured here: 5 uM single agent, at 5 µM, stronger effect = higher value.
Consider `CNNCc1ccc(C(=O)NC(C)C)cc1`, for which the inhibition was 3.31% and -11.8%.

Turning to `O=NN(CCCl)C(=O)NC1CCCCC1`, the inhibition was -34.3% and -15.2%.

With `O=NN(CCCl)C(=O)NCCCl`, the inhibition was -15.7%.

As for `O=c1c(O)c(-c2ccc(O)c(O)c2)oc2cc(O)cc(O)c12`, the inhibition was found to be 2.61%.

With `Nc1nc(=S)c2[nH]cnc2[nH]1`, the inhibition was -9.37%.

For `CC(N)C12CC3CC(CC(C3)C1)C2` (configuration not stated), the inhibition was found to be 12.3%.

Turning to `O=c1oc2c(O)c(O)cc3c(=O)oc4c(O)c(O)cc1c4c23`, the inhibition is -15.6%.

The next assay in a line: LFS_MB_1R medulloblastoma cell growth inhibition, synergistic combos for chromothripsis tumors, cisplatin or BGB combos (AID 1671452; in the data active means inhibition above about 80%;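 further: cells exposed for 96 hours before readout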). The conditions noted are these: LFS_MB_1R medulloblastoma cells, at 0.5 µM, stronger effect = higher value.
As for `CNNCc1ccc(C(=O)NC(C)C)cc1`, the inhibition was 9.11% (inactive) and -17.9% (inactive).

As for `O=NN(CCCl)C(=O)NC1CCCCC1`, the inhibition was -15.1% (inactive) and -17.6% (inactive).

Take `O=NN(CCCl)C(=O)NCCCl`: the inhibition was -12.2% (inactive).

As to `O=c1c(O)c(-c2ccc(O)c(O)c2)oc2cc(O)cc(O)c12`, the inhibition is -24.6% (inactive).

Regarding `Nc1nc(=S)c2[nH]cnc2[nH]1`, the inhibition was -22.2% (inactive).

In the case of `CC(N)C12CC3CC(CC(C3)C1)C2` (configuration not stated), the inhibition was -32.9% (inactive).

Take `O=c1oc2c(O)c(O)cc3c(=O)oc4c(O)c(O)cc1c4c23`: the inhibition is -12.6% (inactive).
